“And” between values parts separate entries of the source, which are not always exact repeats. Identical values can stand only once. The whole screen tested about 5,500 compounds, of which about 2,000 (36%) were called active. Inconclusive results (about 18%) are left out. Cut-off read from the data, not from the text of the source: active = normalized growth mostly below about 0.91 (no sharp cut-off); inconclusive = no clear call, values can overlap the other calls; inactive = mostly above about 0.92. This is one part of the list.
Experiment: chemical genetic growth profiling, strain panel (AID 1159580);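 note: tested at 20 µM; growth read once vehicle control cultures reached saturation at 30 °C; 1 = growth at the plate median or of vehicle wells; lower values mean less growth of the strain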
Conditions: S. cerevisiae deletion strains, growth OD

## O=c1c(O)c(-c2ccccc2)oc2cc(O)ccc12
Locus YAL021C, strain ccr4, stronger effect = lower value
  normalized growth: 0.572 (active)
Locus YAL026C, strain drs2, stronger effect = lower value
  normalized growth: 0.486 (active)
Locus YAL030W, strain snc1, stronger effect = lower value
  normalized growth: 0.66 (active)
Locus YBL061C, strain skt5, stronger effect = lower value
  normalized growth: 0.685 (active)
Locus YBR009C, strain hhf1, stronger effect = lower value
  normalized growth: 0.597 (active)
Locus YBR021W, strain FUR4, stronger effect = lower value
  normalized growth: 1.05 (inactive)
Locus YBR023C, strain chs3, stronger effect = lower value
  normalized growth: 0.518 (active)
Locus YBR171W, strain sec66, stronger effect = lower value
  normalized growth: 0.825 (active)
Locus YBR229C, strain ROT2, stronger effect = lower value
  normalized growth: 0.873 (active)
Locus YBR231C, strain swc5, stronger effect = lower value
  normalized growth: 0.572 (active)
Locus YBR279W, strain paf1, stronger effect = lower value
  normalized growth: 0.641 (active)
Locus YCL011C, strain gbp2, stronger effect = lower value
  normalized growth: 0.583 (active)
Locus YCL016C, strain dcc1, stronger effect = lower value
  normalized growth: 0.711 (active)
Locus YCL029C, strain bik1, stronger effect = lower value
  normalized growth: 0.779 (active)
Locus YCL061C, strain MRC1, stronger effect = lower value
  normalized growth: 0.799 (active)
Locus YCL069W, strain vba3, stronger effect = lower value
  normalized growth: 0.864 (active)
Locus YCR088W, strain abp1, stronger effect = lower value
  normalized growth: 0.937 (inactive)
Locus YDL005C, strain med2, stronger effect = lower value
  normalized growth: 0.941 (inactive)
Locus YDL035C, strain GPR1, stronger effect = lower value
  normalized growth: 0.432 (active)
Locus YDL040C, strain nat1, stronger effect = lower value
  normalized growth: 0.847 (active)
Locus YDL074C, strain BRE1, stronger effect = lower value
  normalized growth: 0.455 (active)
Locus YDL101C, strain DUN1, stronger effect = lower value
  normalized growth: 0.697 (active)
Locus YDL185W, strain tfp1, stronger effect = lower value
  normalized growth: 0.928 (inactive)
Locus YDL192W, strain arf1, stronger effect = lower value
  normalized growth: 0.664 (active)
Locus YDR001C, strain nth1, stronger effect = lower value
  normalized growth: 0.887 (active)
Locus YDR069C, strain doa4, stronger effect = lower value
  normalized growth: 0.413 (active)
Locus YDR101C, strain arx1, stronger effect = lower value
  normalized growth: 0.903 (active)
Locus YDR137W, strain rgp1, stronger effect = lower value
  normalized growth: 0.38 (active)
Locus YDR150W, strain NUM1, stronger effect = lower value
  normalized growth: 0.707 (active)
Locus YDR159W, strain sac3, stronger effect = lower value
  normalized growth: 0.886 (inactive)
Locus YDR162C, strain NBP2, stronger effect = lower value
  normalized growth: 0.121 (active)
Locus YDR195W, strain ref2
  normalized growth: 1.07 (inactive)
Locus YDR297W, strain sur2, stronger effect = lower value
  normalized growth: 0.77 (active)
Locus YDR318W, strain mcm21, stronger effect = lower value
  normalized growth: 0.708 (active)
Locus YDR334W, strain swr1, stronger effect = lower value
  normalized growth: 0.704 (active)
Locus YDR335W, strain msn5, stronger effect = lower value
  normalized growth: 0.757 (active)
Locus YDR388W, stronger effect = lower value
  normalized growth: 0.759 (active)
Locus YDR392W, strain spt3, stronger effect = lower value
  normalized growth: 0.369 (active)
Locus YDR502C, strain sam2, stronger effect = lower value
  normalized growth: 0.751 (active)
Locus YEL003W, strain gim4, stronger effect = lower value
  normalized growth: 0.754 (active)
Locus YEL037C, strain rad23, stronger effect = lower value
  normalized growth: 0.794 (active)
Locus YEL061C, strain CIN8 (second series), stronger effect = lower value
  normalized growth: 0.915 (inactive)
Locus YEL061C, strain CIN8, stronger effect = lower value
  normalized growth: 0.705 (active)
Locus YER015W, strain faa2, stronger effect = lower value
  normalized growth: 0.454 (active)
Locus YER016W, strain bim1, stronger effect = lower value
  normalized growth: 0.766 (active)
Locus YER110C, stronger effect = lower value
  normalized growth: 0.92 (inactive)
Locus YER111C, strain swi4, stronger effect = lower value
  normalized growth: 0.873 (active)
Locus YER155C, strain BEM2 (second series), stronger effect = lower value
  normalized growth: 0.81 (active)
Locus YER155C, strain BEM2, stronger effect = lower value
  normalized growth: 0.627 (active)
Locus YER167W, strain BCK2, stronger effect = lower value
  normalized growth: 0.676 (active)
Locus YFR010W, strain ubp6, stronger effect = lower value
  normalized growth: 0.62 (active)
Locus YGL078C, strain dbp3, stronger effect = lower value
  normalized growth: 0.948 (inactive)
Locus YGL086W, strain mad1, stronger effect = lower value
  normalized growth: 0.699 (active)
Locus YGL167C, strain pmr1, stronger effect = lower value
  normalized growth: 0.882 (active)
Locus YGL173C, strain kem1, stronger effect = lower value
  normalized growth: 0.382 (active)
Locus YGL227W, strain vid30, stronger effect = lower value
  normalized growth: 0.931 (inactive)
Locus YGL240W, strain doc1, stronger effect = lower value
  normalized growth: 0.675 (active)
Locus YGL248W, strain PDE1, stronger effect = lower value
  normalized growth: 0.506 (active)
Locus YGL253W, strain hxk2, stronger effect = lower value
  normalized growth: 0.508 (active)
Locus YGR078C, strain PAC10, stronger effect = lower value
  normalized growth: 0.586 (active)
Locus YGR135W, strain pre9, stronger effect = lower value
  normalized growth: 0.675 (active)
Locus YGR252W, strain gcn5, stronger effect = lower value
  normalized growth: 0.701 (active)
Locus YHR013C, strain ard1, stronger effect = lower value
  normalized growth: 0.439 (active)
Locus YHR027C, strain rpn1, stronger effect = lower value
  normalized growth: 0.339 (active)
Locus YHR030C, strain SLT2, stronger effect = lower value
  normalized growth: 0.434 (active) and 1.07 (inactive)
Locus YHR079C, strain IRE1 (second series), stronger effect = lower value
  normalized growth: 0.913 (active)
Locus YHR079C, strain IRE1, stronger effect = lower value
  normalized growth: 1.07 (inactive)
Locus YHR094C, strain hxt1, stronger effect = lower value
  normalized growth: 0.903 (active)
Locus YHR129C, strain ARP1, stronger effect = lower value
  normalized growth: 0.564 (active)
Locus YHR142W, strain chs7, stronger effect = lower value
  normalized growth: 0.474 (active)
Locus YHR200W, strain rpn10, stronger effect = lower value
  normalized growth: 0.825 (active)
Locus YIL066C, strain RNR3, stronger effect = lower value
  normalized growth: 0.663 (active)
Locus YIL073C, strain SPO22, stronger effect = lower value
  normalized growth: 0.326 (active)
Locus YIL125W, strain kgd1, stronger effect = lower value
  normalized growth: 0.951 (inactive)
Locus YIR030C, strain dcg1, stronger effect = lower value
  normalized growth: 0.858 (active)
Locus YJL092W, strain hpr5, stronger effect = lower value
  normalized growth: 0.79 (active)
Locus YJL095W, strain BCK1 (second series), stronger effect = lower value
  normalized growth: 0.337 (active)
Locus YJL095W, strain BCK1, stronger effect = lower value
  normalized growth: 0.208 (active) and 1.01 (inactive)
Locus YJL115W, strain asf1, stronger effect = lower value
  normalized growth: 0.9 (active)
Locus YJL129C, strain trk1, stronger effect = lower value
  normalized growth: 0.809 (active)
Locus YJL134W, strain LCB3, stronger effect = lower value
  normalized growth: 0.844 (active)
Locus YJL154C, strain vps35, stronger effect = lower value
  normalized growth: 0.885 (active)
Locus YJL164C, strain tpk1, stronger effect = lower value
  normalized growth: 0.432 (active)
Locus YJL166W, strain qcr8, stronger effect = lower value
  normalized growth: 0.471 (active)
Locus YJL168C, strain set2, stronger effect = lower value
  normalized growth: 0.902 (active)
Locus YJL187C, strain SWE1 (second series), stronger effect = lower value
  normalized growth: 0.5 (active)
Locus YJL187C, strain SWE1, stronger effect = lower value
  normalized growth: 0.653 (active)
Locus YJR043C, strain POL32, stronger effect = lower value
  normalized growth: 0.387 (active)
Locus YJR066W, strain TOR1, stronger effect = lower value
  normalized growth: 0.982 (inactive)
Locus YJR075W, strain HOC1, stronger effect = lower value
  normalized growth: 0.571 (active)

From PubChem BioAssay AID1159580 (chemical genetic matrix, 2015)
